Screening data as filed in PubChem BioAssay.
hcDAF12 agonist: H. contortus DAF-12 nuclear receptor activators, primary screen, cell-based, luminescence, HEK293, lit1-tk-luc reporter | HEK293 hcDAF-12 lit1-tk-luc reporter; 0% DMSO, 100% Δ7-dafachronic acid | activation, % at 6.8 µM | hit rate 1.4% among 370,000 | AID 652067, 2013;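 active = activation above the mean of all tested compounds plus 3 SD, cut at about 5.5% in these data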;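 also: 100% = response to 3 µM Δ7-dafachronic acid high control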
ssDAF12 agonist: S. stercoralis DAF-12 nuclear receptor activators, primary screen, cell-based, luminescence, HEK293, GRIP1 co-expression, lit1-tk-luc; HEK293 ssDAF-12/GRIP1 lit1-tk-luc reporter; % of 3 µM dafachronic acid response; activation, % at 6.8 µM; Nuclear hormone receptor DAF-12 (Strongyloides stercoralis); hit rate 1% among 370,000;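 active = activation above the mean over all tested compounds plus 3 SD, cut at about 0.9% in these data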;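 also: 0% = DMSO-only wells and 100% = 3 µM delta7-dafachronic acid wells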
hgDAF-12 ag: H. glycines DAF-12 receptor agonists, primary screen, cell-based, luminescence, HEK293, GAL4 fusion, UAS-luciferase; hit rate 1.8% among 370,000; HEK293 GAL4-hgDAF12 UAS-luciferase reporter, agonist luminescence; normalized to butyrate control; activation, % at 6.8 µM;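 active = activation above a cutoff set at the mean of all screened compounds plus 3 SD, cut at about 10% in these data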;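 also: 0% = DMSO wells and 100% = sodium butyrate wells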
esBAF inh: Bmi1 luciferase reporter increase in mESCs, primary screen, esBAF inhibitor project, mouse ES cells, Bmi1 luciferase knock-in, single point; 24 h; 100% = twice the neutral-well signal; reporter increase, % at 12.5 µM; hit rate 2% among 350,000; in the data active = activation above about 40%;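 also: 0% = median of the plate's neutral control wells and 100% = double that signal; a rise in the Bmi1 reporter signal indicates esBAF inhibition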
DAX1 StAR inh: DAX1 (NR0B1) inhibitors on StAR promoter, primary screen, cell-based, luminescence, SF-1 (NR5A1), full-length DAX-1 | inhibition, % at 6.8 µM | HEK293T StAR-luciferase reporter, SF-1/DAX-1 repression relief | hit rate 1.1% among 370,000;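 active = inhibition above the mean over all tested compounds plus 3 SD, cut at about 3.6% in these data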;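 also: 0% = DAX-1 cells with DMSO and 100% = cells lacking DAX-1 with DMSO; higher inhibition means more luminescence from relief of DAX-1 repression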
Wnt act: Wnt/beta-catenin pathway activators, primary screen, cell-based, plate reader, single point | hit rate 1.2% among 300,000 | activation, % at 9.35 µM | Wnt/beta-catenin reporter cell assay, activator; in the data active = activation above about 30%, passing the limit was not always enough;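 also: 0% = neutral control wells and 100% = positive control wells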
Active calls of the source: *; ? = inconclusive; · = no result given. Hits are enriched below; roughly 4.2% of the tested compounds scored in any of these assays.

SMILES	hcDAF12 agonist	ssDAF12 agonist	hgDAF-12 ag	esBAF inh	DAX1 StAR inh	Wnt act
NC(=O)COC(=O)CCCc1c[nH]c2ccccc12	-1.3	-0.6	-2.3	-4.9	0.4	·
CC(C)NC(=O)N[C@@H]1CC[C@@H](CC(=O)NCc2ccc(Oc3ccccc3)cc2)O[C@H]1CO	·	·	·	1.0	·	·
Cc1cccc(C)c1N(CC(=O)Nc1cccc(N(C)S(C)(=O)=O)c1)S(C)(=O)=O	-1.4	-1.0	1.3	·	0.0	·
C[C@@H]1CCCCO[C@H](CN(C)C)[C@@H](C)CN([C@@H](C)CO)C(=O)c2cc(NC(=O)Cc3ccccc3)ccc2O1	·	·	·	-9.5	·	·
CN(CCC1CCCCO1)C(=O)c1cc(COc2ccc(F)cc2F)on1 (stereo unspecified)	-1.6	0.3	-1.7	1.9	-1.0	3.3
CC(=O)Nc1nc(-c2ccc3c(c2)CCO3)cs1	2.5	-1.1	11.5*	·	0.5	-2.4
c1ccc(C2Nc3ccccc3-c3nc4ccccc4n32)cc1 (stereo unspecified)	1.2	-0.1	10.5*	44.9*	1.6	37.3*
O=C(Nc1ccc(Cl)cc1)Nc1ccc(Cl)c(Cl)c1	1.3	-0.1	4.8	·	-0.4	1.2
Cc1ccsc1C1NC(=O)c2c(sc3c2CCCC3)N1 (stereo unspecified)	·	·	·	49.9*	·	·
COc1cn(-c2ccccc2)nc1C(=O)Nc1ccc(C)cc1	1.7	-0.1	9.6	?	1.2	13.8
Cc1c(C(=O)NCCCN2CCOCC2)sc2nc(-c3ccc(F)cc3)cn12	-1.8	-1.4	-2.1	16.4	0.6	·
O=C(NCCc1c[nH]c2ccccc12)c1ccc([N+](=O)[O-])cc1	2.5	0.1	2.6	·	0.2	3.7
N#CC1=C2SC=C(c3ccc(Br)cc3)N2CCCC1=O	3.3	-1.1	11.3*	·	3.7*	17.1
COc1ccc(C(=O)/C=C/Nc2ccccn2)c(OC)c1	3.2	0.8	8.7	·	3.0	-0.2
COc1ccc(OC)c(S(=O)(=O)N2CCC(c3nc4ccccc4[nH]3)CC2)c1	1.2	-0.3	0.8	8.5	4.1*	-6.3
CC(=O)Nc1cccc(OCCCNC(=O)c2ccc(C(C)(C)C)cc2)c1	-0.8	-0.8	4.1	-2.4	-0.4	30.9*
O=C(O)c1ccccc1-c1ccc(/C=C2\SC(=O)N(c3ccccc3)C2=O)o1	1.8	0.4	1.8	55.7*	0.5	12.8
COc1ccccc1N1CCN(/N=C/c2cccc(OC)c2O)CC1	1.0	-1.3	4.7	·	1.3	43.9*
O=[N+]([O-])c1cccc(-c2noc(-c3ccco3)n2)c1	3.5	-0.9	12.1*	·	0.9	20.0
C=CCn1c(N)c(C(=O)Nc2ccccc2OC)sc1=S	2.4	0.2	1.0	-5.3	-0.4	-2.7
CC(=O)Cc1nsc(NC(=O)c2ccc(-c3ccccc3Cl)o2)n1	-1.2	-1.3	1.2	·	0.7	-2.0
CC(=O)N(C)C[C@H]1Oc2cc(-c3cccnc3)ccc2S(=O)(=O)N([C@@H](C)CO)C[C@H]1C	·	·	·	-2.1	·	·
COc1ccc(C(=O)Nc2ccccc2C(=O)Nc2cc(C)ccn2)cc1	2.9	-1.5	5.3	37.0	0.7	17.0
Cc1ccc(-c2nnc(SCC(=O)Nc3ccc(-c4nc5ccc(C)cc5s4)cc3)n2Cc2ccco2)cc1	-1.2	-0.9	10.7*	·	-1.3	·
O=C(c1ccc(-c2ccccc2)cc1)N1CCN(c2ccccc2)CC1	0.9	0.7	5.0	50.6*	0.5	12.4
SMILES	hcDAF12 agonist	ssDAF12 agonist	hgDAF-12 ag	esBAF inh	DAX1 StAR inh	Wnt act
O=C(Nc1cccnc1)c1cc(-c2ccc(Cl)cc2)on1	-1.5	-1.3	3.0	15.4	0.3	40.8*
O=C(/C=C/c1ccco1)Oc1ccc(C(=S)N2CCOCC2)cc1	-0.5	-0.7	-2.7	·	0.0	84.0*
CO[C@@H]1CN(C)C(=O)c2cc(NC(=O)c3ccccc3F)ccc2OC[C@H](C)NC[C@H]1C	·	·	·	4.1	·	·
C=CCn1c(-c2cccs2)nc2nc3ccccc3nc21	4.1	-0.6	7.8	46.5*	0.6	3.9
COc1ccccc1C(=O)NNC1=C(C(=O)C(F)(F)F)CCC1	4.3	0.9*	8.5	-1.8	1.8	-3.4
CCn1nnnc1SCC(=O)Nc1ccc2c(c1)OCCO2	4.3	0.2	7.5	·	1.7	42.6*
Cc1noc(C)c1S(=O)(=O)N(C)C[C@@H]1Oc2c(NC(=O)c3nc4ccccc4s3)cccc2C(=O)N([C@@H](C)CO)C[C@@H]1C	·	·	·	2.0	·	·
COCCNC(=O)C[C@@H]1CC[C@@H]2[C@@H](COc3ccc(NC(=O)C4CCOCC4)cc3C(=O)N2C)O1	·	·	·	-4.7	·	·
O=C(C[C@H]1C[C@H]2c3cc(NS(=O)(=O)c4ccccc4)ccc3O[C@H]2[C@@H](CO)O1)NCC1CC1	·	·	·	4.7	·	·
C[C@H]1CN([C@@H](C)CO)C(=O)c2cccc(NS(=O)(=O)c3ccc(F)cc3)c2O[C@H]1CN(C)C(=O)Nc1cccc2ccccc12	·	·	·	-2.6	·	·
Nc1nc2ccccc2n1/N=C/c1ccc(Br)cc1	3.3	-0.5	12.0*	39.9	2.5	-1.2
O=C(Nc1ccc(F)cc1)c1cc(-c2ccccc2)no1	-0.1	-1.0	1.5	·	0.3	35.3*
COc1ccc(C(=O)Nc2ccc(C3CC3(Cl)Cl)cc2)cc1 (stereo unspecified)	-1.5	-1.6	5.9	90.9*	1.2	-1.1
C[C@H]1CN([C@@H](C)CO)C(=O)c2cc(NC(=O)Cn3cnnn3)ccc2O[C@H]1CN(C)Cc1ccncc1	·	·	·	8.4	·	·
CCOC(=O)c1cc(OCC)c2c(ccc3ccccc32)n1	1.5	-0.3	0.7	-9.6	-1.0	110.7*
Cn1cnc(S(=O)(=O)N2C[C@@H](O)COC[C@H]3O[C@@H](CC(=O)NCc4cc(F)cc(F)c4)CC[C@@H]32)c1	·	·	·	1.3	·	·
COc1ccccc1Cc1c(-c2ccco2)nc2c3ccccc3ccn12	5.7*	0.6	6.7	·	0.7	29.3
C[C@H](CO)N1C[C@H](C)[C@H](CN(C)C(=O)Cc2ccccc2)OCCCC[C@H](C)Oc2ccc(NC(=O)Nc3ccc4c(c3)OCO4)cc2C1=O	·	·	·	4.9	·	·
O=[N+]([O-])c1cccc(C2=NC(c3ccccc3)CO2)c1 (stereo unspecified)	3.1	-0.4	5.5	45.4*	1.4	?
CN(C)S(=O)(=O)c1ccc(-c2cn3ccccc3n2)cc1	0.4	0.1	8.3	·	0.6	·
O=C(NC1CCCCC1)c1cc2cc(Br)ccc2o1	3.5	0.0	9.0	56.2*	0.1	-1.0
